NR3A LBD binder: modulates the human NR3A ligand-binding domain. NR3A LBD differential scanning fluorimetry, Tm shift; 0% = protein alone, 100% = glycine-bound protein. Tm shift relative to glycine control, % at 25 µM. actives 2.5% (n = 340,000). AID 1259313;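 active means melting temperature shift of at least 10% of the positive control shift, at one fixed dose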
NadD inh: inhibitors of Staphylococcus aureus NadD; purified NadD enzyme, colorimetric absorbance read-out; inhibition, % at 20 µM; actives 0.78% (n = 360,000); AID 602399; in the data active means inhibition above about 26%
FAS-TE inh: inhibitors of human fatty acid synthase thioesterase domain; P49327; recombinant FAS-TE, OMFH fluorogenic substrate, fluorescence endpoint; inhibition, % at 15 µM; actives 0.67% (n = 360,000);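 active means compounds whose normalised, plate-corrected inhibition of enzyme fluorescence in the single-dose primary screen is 50% or more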
rCAG binder: binds r(CAG) RNA repeats. r(CAG) RNA repeat, TO-PRO-1 dye displacement fluorescence. inhibition, % at 3 µM. actives 1.3% (n = 370,000);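 active means inhibition above the plate cutoff, the mean of all test compounds on that plate plus 3 SD, cut at about 35% in these data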;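 further: higher means more dye released from RNA so lower well fluorescence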
Large screens that a line does not name were inactive. Most compounds without a hit are left out; they make up all but 4.3% or so of the library.

CCCCCCc1cc2cc(C(=O)OCC)c(=O)oc2cc1O	none
CCOC(=O)CSc1nc(C)c(C(=O)OCC)s1	none
COc1cc(/C=N/N2CCOCC2)ccc1OCc1ccc(Cl)cc1	NR3A LBD binder 21.8
COc1ccc(Cn2ccc3ccc(-c4ccc5ccn(Cc6ccccc6F)c5c4)cc32)cc1	none (no result: NR3A LBD binder, NadD inh, FAS-TE inh)
CCOC(=O)C1=C(CC)Nc2ccccc2N=C1NC(=O)Nc1ccc(Cl)c(Cl)c1	NR3A LBD binder 28.3
CC(C)[C@@H](CO)N(C)S(=O)(=O)c1ccccc1Br	NR3A LBD binder 11
Cc1ccccc1NS(=O)(=O)c1ccc(-c2ccc(=O)[nH]n2)o1	NR3A LBD binder 15
CCCCC1CCC(C(=O)Nc2ccc(S(=O)(=O)Nc3nccs3)cc2)CC1 (centres undefined)	NR3A LBD binder 15.4, NadD inh 33.0 (no result: rCAG binder)
O=C(Nc1ccc(-c2nc3cc(NC(=O)c4cccs4)ccc3o2)cc1)c1cccs1	NR3A LBD binder 57
CCOc1ccc2nc3cc(NCc4ccc(OC)cc4)ccc3c(N)c2c1	NadD inh 47 (no result: rCAG binder)
CCC(C(=O)Nc1ccccc1N1CCCC1)c1cccc(C)c1 (centres undefined)	none (no result: NR3A LBD binder, NadD inh, FAS-TE inh)
CNC(=O)c1[nH]cnc1C(=O)Nc1ccc(Cl)cc1	none
O=C(CSc1nc2ccccc2o1)NN=C/C=C\c1ccccc1[N+](=O)[O-]	none (no result: NR3A LBD binder, NadD inh, FAS-TE inh)
COC(=O)c1cc(NC(=O)C2COc3ccccc3O2)ccc1Cl (centres undefined)	none
O=[N+]([O-])c1cc(CN2CCN(c3ccccc3)CC2)c(O)c2ncccc12	NadD inh 71
COc1ccc(NC(=O)CC2C(=O)N(c3ccc(Cl)cc3)C(=S)N2NC(=O)c2cccc(F)c2)cc1 (centres undefined)	NR3A LBD binder 16
O=C1C(CCS(=O)c2ccccc2)C(=O)N(c2ccccc2)N1c1ccccc1 (centres undefined)	NR3A LBD binder 17
O=C(COc1ccccc1Br)c1ccc(O)cc1O	NR3A LBD binder 21
NS(=O)(=O)c1cccc(NC(=O)c2ccc(NS(=O)(=O)c3cccc([N+](=O)[O-])c3)cc2)c1	NR3A LBD binder 30
CC(C)(C)C(=O)Nc1ccc(S(=O)(=O)N2CCC(c3nc4ccccc4[nH]3)CC2)cc1	NR3A LBD binder 20
O=C(CSc1ccccc1)Nc1ccc(N2CCOCC2)c(F)c1	none
Cc1ccc(-c2nc3c(Cl)cc(C(F)(F)F)cn3c2Cc2ccsc2)cc1	rCAG binder 55 (no result: NR3A LBD binder)
N/C(=N\OC(=O)c1ccccc1Br)c1ccc([N+](=O)[O-])cc1	NR3A LBD binder 11
C=CCN(C(=O)[C@@H](CCCC)[C@@H](O)c1ccc2ccccc2c1)c1ccccc1	none (no result: NR3A LBD binder, NadD inh, FAS-TE inh)
CCCCOc1ccc(/C=C/C(=O)Nc2ccc([N+](=O)[O-])cc2C)cc1	none
CC(CCN1CCC(C(O)(c2ccccc2)c2ccccc2)CC1)Oc1ccc(C#N)cc1F (centres undefined)	none (no result: NR3A LBD binder, NadD inh, FAS-TE inh)
O=C(Nc1ccc(F)cc1F)Nc1ccc(F)cc1F	none
CC(C)c1ccc(NC(=O)Cn2nnc(C(=O)NCc3ccco3)c2N)cc1	NR3A LBD binder 12
C=CCN1C(=O)[C@@H](CC(=O)N2CCCC2)[C@]2(C(=O)OC)CCCCC=C12	none (no result: NR3A LBD binder, NadD inh, FAS-TE inh)
N#C/C(=C/c1ccc(Br)s1)C(=O)NCCc1c[nH]c2ccccc12	NR3A LBD binder 23
O=C(Nc1cc(Cl)ccc1O)c1cc2n(n1)C(C(F)(F)F)CC(c1ccc3c(c1)OCO3)N2 (centres undefined)	NR3A LBD binder 23
COc1ccc(C2CC(c3ccccc3)=NN2c2ccc(S(N)(=O)=O)cc2)cc1OC (centres undefined)	none
O=C(CSc1nc2ccccc2c(=O)n1-c1ccc(F)cc1)Nc1ccc(C(=O)O)cc1	none
N#Cc1cccc(NC(=O)NCCc2c[nH]c3ccccc23)c1	NR3A LBD binder 11
Clc1ccc(SCNc2ccccc2Cl)cc1	NR3A LBD binder 10.3
O=S1(=O)CC2c3ccccc3CN2CN1CCc1ccccc1 (centres undefined)	none (no result: NR3A LBD binder, NadD inh, FAS-TE inh)
O=C(Nc1cccc(NC(=O)c2ccc(-c3ccc(Br)cc3)o2)c1)c1ccco1	NR3A LBD binder 30.6
Cc1ccc(CSC2=Nc3ccccc3C3=NC(=O)CN23)cc1	none
Cc1ccccc1CN1CCCCC(NC(=O)c2ccc(F)cc2F)C1=O (centres undefined)	none (no result: NR3A LBD binder, NadD inh, FAS-TE inh)
O=S(=O)(c1ccc(-c2csc(Nc3ccc(Br)cc3)n2)cc1)N1CCCC1	NR3A LBD binder 25
Cc1cccc(C2=NN(c3ccccc3)[C@@H](C(=O)N3CCOC3=O)[C@@H]2c2ccc(F)cc2)c1	none
COc1cc(/C=C2\SC(=S)N(CC(=O)Nc3ccc(O)cc3)C2=O)cc(OC)c1OC	NR3A LBD binder 13
COc1cccc(N/C(SCc2ccccc2Cl)=C(/C#N)C(=O)NCc2cccs2)c1	NR3A LBD binder 13
CCOC(=O)[C@@]12CCCC3=C1N(CCC3)C(=O)[C@H]2CC(=O)NCc1ccccc1	none (no result: NR3A LBD binder, NadD inh, FAS-TE inh)
Cc1ccccc1OCC(=O)NC(=S)Nc1cccc2cc(O)ccc12	NR3A LBD binder 19
Cc1ccc(C)c(N2CCN(C(=O)CCc3nc(-c4cccc(F)c4)no3)CC2)c1	NR3A LBD binder 19.5
CC(C)=CCC/C(C)=C/CNCC(=O)N1c2ccccc2[C@]2(C)C[C@@H]3C(=O)N(C/C=C(\C)CCC=C(C)C)CC(=O)N3[C@H]12	none (no result: NR3A LBD binder, NadD inh, FAS-TE inh)
O=C(NNC(=O)c1cc2cc(OC(F)(F)F)ccc2[nH]1)c1ccc(Cl)cc1	NR3A LBD binder 14.4
Cc1cc([N+](=O)[O-])cc(/C=N/n2c(C)nc3ccccc3c2=O)c1O	none
COC(=O)CN1C(=S)N(Cc2ccccc2)C(=O)C1CC(=O)Nc1ccc(Br)cc1 (centres undefined)	NR3A LBD binder 18
CCCCOc1cccc(C(=O)NCCc2ccccc2-c2ccccc2CCC(=O)NCc2ccccc2)c1	none (no result: NR3A LBD binder, NadD inh, FAS-TE inh)
Cc1nc2ccc(NC(=O)c3sccc3C)cc2s1	NR3A LBD binder 32.4
CCC(=O)N(C)C[C@@H]1[C@H](c2ccc(C3=CCCCC3)cc2)[C@H](CO)N1C(=O)CC	none (no result: NR3A LBD binder, NadD inh, FAS-TE inh)
Cc1cccc([C@@H]2[C@@H]3C(=O)N(Cc4ccccc4)C(=O)[C@@H]3[C@]3(Cc4ccccc4)C(=O)N(c4ccccc4)C(=O)N23)c1	FAS-TE inh 91.9
CCN(CC(=O)Nc1c(F)cccc1F)C(=O)c1ccc2ccccc2n1	NR3A LBD binder 15
Cc1[nH]nc2c1C(c1ccccc1)N(c1ccccc1)C2=O (centres undefined)	none (no result: NR3A LBD binder, NadD inh, FAS-TE inh)
CCCCNS(=O)(=O)c1ccc2nc(SCC(=O)Nc3cccc(F)c3)[nH]c2c1	NR3A LBD binder 16.9
Cc1cccc(CN2CCSCCS2(=O)=O)c1	none (no result: NR3A LBD binder, NadD inh, FAS-TE inh)
COc1ccc(-c2cc(=O)c3c(O)c(OC)c(O)cc3o2)cc1	NR3A LBD binder 12
O=C(Nc1nnc(CC2=CCCCC2)s1)Nc1ccccc1F	none (no result: NadD inh, FAS-TE inh, rCAG binder)
CC(=O)Nc1cccc(/C(C)=N/Nc2nc3ccccc3s2)c1	NR3A LBD binder 31
CC(C)c1nc(SCC(=O)Nc2ccc([N+](=O)[O-])cc2Br)n[nH]1	NR3A LBD binder 11
O=C(CCN1C(=O)/C(=C/c2ccc(F)cc2)SC1=S)NCCc1ccc(O)cc1	NR3A LBD binder 16
COc1ccc(OC)c(S(=O)(=O)N2CCCC(c3noc(-c4ccc(C)cc4)n3)C2)c1 (centres undefined)	none (no result: NR3A LBD binder, NadD inh, FAS-TE inh)
c1ccc(-c2cn3c(n2)-c2ccccc2C3)cc1	NR3A LBD binder 12.9
CCOC(=O)N1CCN(C(=O)C[C@H]2C(=O)N(CCCOC)C3=CCCCC[C@]32C(=O)OC)CC1	none (no result: NR3A LBD binder, NadD inh, FAS-TE inh)
O=C1N/C(=N/NC(=O)c2cccc3ccccc23)S/C1=C\c1ccccc1OCc1ccccc1	NadD inh 82
